Reference: PubChem BioAssay (NCATS)
Inconclusive results are not listed. Activity calls are given as the source filed them. Unless noted, calls come from the whole dose curve; as a rule, active = well fitted curve in the direction sought with a large enough effect; inconclusive = small, poorly fitted or top-dose-only effect, or another doubt; inactive = no such curve, though single readings can be large; an effect the other way counts as inactive or inconclusive.

What was measured:
[1] = Primary qHTS for inhibitors of La Crosse Virus (LACV) - induced cell death in SH-SY5Y cells (AID 1508616);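 note: top concentration of the series differs between compounds; higher means more rescue of cells from virus-induced death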
Outline: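 Cytopathicity rescue screen: compounds pinned onto SH-SY5Y cells, which are then infected with LACV (MOI 0.01) and held 6 days at 37C. Percent activity is scaled between infected DMSO control and uninfected DMSO control.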

[2] = biological target: Calcium and integrin-binding protein 1 (Homo sapiens) (UniProt Q99828); test: Primary qHTS for Identification of Calcium Integrin Binding Protein 1 (CIB1) Competitor (AID 1508620);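 note: GST tagged CIB1 binding a fluorescein labelled alphaIIb integrin peptide tracer; top concentration of the series differs between compounds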
Outline: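 Fluorescence polarization competition: GST-tagged CIB1 (1 uM final) preincubated with compound 15 min at room temperature, then FITC-labelled alphaIIb peptide (100 nM final) added. After 15 min at room temperature, polarization read at Ex 480/Em 540.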

[3] = A High-Content qHTS Against Drug Library for the Identification of Small Molecules that Inhibit DYT1 Early Onset Primary Dystonia-Associated Cell Pathology (AID 1645839; calls by dose curve; note: series mostly up to about 46 µM)
Outline: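 Cells were seeded and left for 24 h, then dosed with compound alongside tetracycline induction of mutant EGFP-TorsinA. They were incubated for 48 h, fixed in 4% paraformaldehyde, permeabilized and imaged for mislocalization (%pathology) and cell count.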

[4] = biological target: Cytochrome P450 2D6 (Homo sapiens) (UniProt P10635); test: Cytochrome P450 family 2 subfamily D member 6 (CYP2D6) small molecule antagonists: luciferase biochemical (cell-free) qHTS assay (AID 1645840; active = well fitted curve in the direction sought with a large enough effect in the repeat runs; an effect the other way counts as inactive or inconclusive; note: nearly all actives have a fitted effect of over 55% in size; note: potency is the fitted concentration of half-maximal effect)
Outline: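 P450-Glo CYP2D6 system: proluciferin substrate converted by enzyme to luciferin, read by luminescence proportional to activity. Enzyme-substrate mix with compound 10 min at room temperature, then NADPH regeneration 1 h before detection reagent.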

[5] = biological target: Cytochrome P450 2C9 (Homo sapiens) (UniProt P11712); test: Cytochrome P450 family 2 subfamily C member 9 (CYP2C9) small molecule antagonists: luciferase biochemical (cell-free) qHTS assay (AID 1645842; active = well fitted curve in the direction sought with a large enough effect in the repeat runs; an effect the other way counts as inactive or inconclusive; note: nearly all actives have a fitted effect of over 55% in size; note: potency is the fitted concentration of half-maximal effect)
Outline: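 P450-Glo CYP2C9 system: proluciferin substrate with enzyme in mix containing 0.4% BSA, 10 min at room temperature, then NADPH regeneration solution added and incubated 1 h at 37C. Detection reagent stopped reaction; luminescence read after 20 min as RLU.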

[6] = biological target: Cytochrome P450 3A4 (Homo sapiens) (UniProt P08684); test: Cytochrome P450 family 3 subfamily A member 4 (CYP3A4) small molecule antagonists: luciferase qHTS assay (AID 1645841; active = well fitted curve in the direction sought with a large enough effect in the repeat runs; an effect the other way counts as inactive or inconclusive; note: nearly all actives have a fitted effect of over 45% in size)
Outline: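 P450-Glo CYP3A4 enzyme with proluciferin substrate preincubated 10 min with compound at room temperature, then NADPH regeneration 1 h. Luciferin detection reagent added for 20 min; luminescence recorded. Ketoconazole positive control.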

[7] = Primary qHTS for inhibitors of nuclear receptor binding SET domain protein 2 (NSD2) in an isogenic RCH-ACV NSD2 p.E1099K mutant (9B) (AID 1645876); note: nearly all actives have a fitted effect of over 70% in size
[8] = Primary qHTS for inhibitors of nuclear receptor binding SET domain protein 2 (NSD2) in an RCH-ACV wild type WT cells (2C) (AID 1645877); note: nearly all actives have a fitted effect of over 70% in size

Measured: Potency

Sequence of Cytochrome P450 2D6 (Homo sapiens) (P10635 whole entry, looked up): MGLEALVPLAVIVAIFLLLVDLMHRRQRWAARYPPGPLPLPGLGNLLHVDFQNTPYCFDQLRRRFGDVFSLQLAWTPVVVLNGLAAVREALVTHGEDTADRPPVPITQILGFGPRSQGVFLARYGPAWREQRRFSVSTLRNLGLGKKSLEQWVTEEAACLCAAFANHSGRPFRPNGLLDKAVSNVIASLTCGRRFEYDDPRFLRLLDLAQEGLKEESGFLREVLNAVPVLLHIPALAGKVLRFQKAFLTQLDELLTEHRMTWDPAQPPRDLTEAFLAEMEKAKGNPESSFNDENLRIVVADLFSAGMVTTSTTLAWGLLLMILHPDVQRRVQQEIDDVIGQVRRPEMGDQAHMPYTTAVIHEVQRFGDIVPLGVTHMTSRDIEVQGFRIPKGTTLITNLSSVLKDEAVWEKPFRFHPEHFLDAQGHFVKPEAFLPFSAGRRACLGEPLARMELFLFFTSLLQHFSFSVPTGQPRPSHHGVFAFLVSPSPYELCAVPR
Sequence of Cytochrome P450 2C9 (Homo sapiens) (P11712 whole entry, looked up): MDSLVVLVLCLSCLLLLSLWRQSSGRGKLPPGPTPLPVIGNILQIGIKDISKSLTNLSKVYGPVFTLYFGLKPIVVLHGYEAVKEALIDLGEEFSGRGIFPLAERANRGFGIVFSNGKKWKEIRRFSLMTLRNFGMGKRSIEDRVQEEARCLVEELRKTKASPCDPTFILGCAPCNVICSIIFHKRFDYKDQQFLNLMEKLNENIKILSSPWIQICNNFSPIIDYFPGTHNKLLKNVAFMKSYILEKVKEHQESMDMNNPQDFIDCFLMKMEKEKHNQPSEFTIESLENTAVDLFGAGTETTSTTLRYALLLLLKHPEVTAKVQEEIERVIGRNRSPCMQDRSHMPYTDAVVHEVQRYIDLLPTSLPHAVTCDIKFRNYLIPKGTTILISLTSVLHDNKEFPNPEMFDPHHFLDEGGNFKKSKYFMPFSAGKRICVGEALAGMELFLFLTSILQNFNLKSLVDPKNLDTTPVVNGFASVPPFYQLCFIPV
Sequence of Calcium and integrin-binding protein 1 (Homo sapiens) (Q99828 whole entry, looked up): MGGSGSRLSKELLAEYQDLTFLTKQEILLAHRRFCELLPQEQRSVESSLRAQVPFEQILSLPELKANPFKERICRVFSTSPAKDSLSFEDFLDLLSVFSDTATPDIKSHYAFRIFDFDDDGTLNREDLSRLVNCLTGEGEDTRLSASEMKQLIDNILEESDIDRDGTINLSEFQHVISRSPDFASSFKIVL
Sequence of Cytochrome P450 3A4 (Homo sapiens) (P08684 whole entry, looked up): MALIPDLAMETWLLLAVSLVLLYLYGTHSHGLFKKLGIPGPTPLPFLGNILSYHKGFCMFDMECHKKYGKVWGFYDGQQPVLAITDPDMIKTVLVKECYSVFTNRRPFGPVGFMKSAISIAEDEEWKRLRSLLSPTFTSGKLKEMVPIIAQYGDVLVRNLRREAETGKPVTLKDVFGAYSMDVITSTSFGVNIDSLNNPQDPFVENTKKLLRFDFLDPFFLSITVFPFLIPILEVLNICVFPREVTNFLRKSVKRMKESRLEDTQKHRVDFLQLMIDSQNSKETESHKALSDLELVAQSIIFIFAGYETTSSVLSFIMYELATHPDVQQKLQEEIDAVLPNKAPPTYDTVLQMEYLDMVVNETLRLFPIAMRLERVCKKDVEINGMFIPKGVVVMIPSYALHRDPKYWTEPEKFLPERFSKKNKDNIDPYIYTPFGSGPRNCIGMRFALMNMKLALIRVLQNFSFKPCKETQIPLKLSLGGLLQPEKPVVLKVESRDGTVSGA

Cc1cc(C(C)(C)C)c(O)c(C(C)(C)C)c1
inactive: [1] | [2] | [3] | [4] | [5]

O=C(O)C1CCC1
inactive: [1] | [2] | [3] | [4] | [6] | [5] | [7] | [8]

COC(=O)c1cc(Cl)c(NC(C)=O)cc1OC
inactive: [1] | [2] | [3] | [4] | [5] | [7] | [8]

O=C(C1CCCCC1)N1CC(=O)N2CCCc3ccccc3C2C1 (stereo unspecified)
inactive: [1] | [2] | [3] | [4]
active: [5] 6.17 µM

Cc1ccc2c(Cl)cc(Cl)c(O)c2n1
inactive: [1] | [2] | [3] | [4] | [5] | [7] | [8]

CC(=O)Nc1c(I)c(NC(C)=O)c(I)c(C(=O)O)c1I
inactive: [1] | [2] | [3] | [7] | [8]

CC(C)C[C@H](NC(=O)CNC(=O)[C@H](Cc1ccc(O)cc1)NC(=O)[C@H](CO)NC(=O)[C@H](Cc1c[nH]c2ccccc12)NC(=O)[C@H](Cc1cnc[nH]1)NC(=O)[C@@H]1CCC(=O)N1)C(=O)N[C@@H](CCCN=C(N)N)C(=O)N1CCC[C@H]1C(=O)NCC(N)=O (stereo in doubt)
inactive: [1] | [2] | [3] | [5]

C1N2CN3CN1CN(C2)C3
inactive: [1] | [2] | [4] | [5]

C/C(=N/NC(=O)c1ccncc1)C(=O)O
inactive: [1] | [2] | [3] | [5] | [7] | [8]

CC(NN)c1ccccc1 (stereo unspecified)
inactive: [1] | [2] | [3] | [7] | [8]

CC(C)(C)C(=O)OCOC(=O)C1N2C(=O)CC2S(=O)(=O)C1(C)C (stereo unspecified)
inactive: [1] | [2] | [3] | [7] | [8]

C=C(C)C(=O)OCC(O)CO (stereo unspecified)
inactive: [1] | [2] | [3] | [5] | [7] | [8]

O=C(O)Cn1c(=O)n(Cc2ccc(Br)cc2F)c(=O)c2ccc(Cl)cc21
inactive: [1] | [2] | [3] | [7] | [8]

CCCN(CCC)C(=O)C(CCC(=O)OCCCN1CCN(CCOC(=O)Cc2c(C)n(C(=O)c3ccc(Cl)cc3)c3ccc(OC)cc23)CC1)NC(=O)c1ccccc1 (stereo unspecified)
active: [4] 7.76 µM | [5] 3.47 µM
inactive: [1] | [2]
